One may read the AC50 as the concentration at which the activity in the assay is half-maximal.

Results filed as inconclusive are left out. Calls of active or inactive are those of the source. How the source made its calls: active means hit-call score of the fitted dose curve at least 0.9, where 1 is the maximum; inconclusive means response in the unintended direction; inactive means score below 0.9.

In this experiment the target is Oxysterols receptor LXR-beta (Homo sapiens) (UniProt P55055). Nature of the experiment: ATG_LXRb_TRANS: Attagene TRANS-FACTORIAL HepG2 Assay for human Liver X Receptor beta (LXRb) (AID 2282981). Particulars: HepG2 Attagene TRANS GAL4-LXRb reporter, mRNA. Here is the method: ATG_TRANS is a cell-based, multiplexed-readout assay that uses HepG2, a human liver cell line, with measurements taken at 24 hours after chemical dosing in a 24-well plate.ATG_LXRb_TRANS is one of 30 assay component(s) measured or calculated from the ATG_TRANS assay. It is designed to make measurements of mRNA induction, a form of inducible reporter, as detected with fluorescence intensity signals by Reverse transcription polymerase chain reaction (RT-PCR) and Capillary electrophoresis technology.Data from the assay component ATG_LXRb_TRANS was analyzed into 1 assay endpoint. This assay endpoint, ATG_LXRb_TRANS, was analyzed in the positive analysis fitting direction relative to DMSO as the negative control and baseline of activity. Using a type of inducible reporter, measures of mRNA for gain-of-signal activity can be used to understand the reporter gene at the transcription factor-level as they relate to the gene NR1H2. Furthermore, this assay endpoint can be referred to as a primary readout, because this assay has produced multiple assay endpoints where this one serves a reporter gene function. To generalize the intended target to other relatable targets, this assay endpoint is annotated to the nuclear receptor intended target family, where the subfamily is non-steroidal.
Oxysterols receptor LXR-beta (Homo sapiens), sequence (P55055 whole entry, looked up, the tested form may be a part): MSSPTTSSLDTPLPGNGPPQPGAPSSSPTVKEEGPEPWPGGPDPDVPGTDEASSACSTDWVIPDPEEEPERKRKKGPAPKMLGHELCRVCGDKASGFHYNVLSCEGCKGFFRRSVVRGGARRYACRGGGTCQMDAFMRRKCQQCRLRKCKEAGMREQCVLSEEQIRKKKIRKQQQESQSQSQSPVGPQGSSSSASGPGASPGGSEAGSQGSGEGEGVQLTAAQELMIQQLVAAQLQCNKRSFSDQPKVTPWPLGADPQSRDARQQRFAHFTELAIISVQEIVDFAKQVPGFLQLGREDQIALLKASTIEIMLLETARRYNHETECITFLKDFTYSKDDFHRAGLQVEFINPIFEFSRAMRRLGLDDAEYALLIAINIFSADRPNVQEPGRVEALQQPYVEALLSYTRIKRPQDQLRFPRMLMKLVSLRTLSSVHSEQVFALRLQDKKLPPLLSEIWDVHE
Human liver HepG2 cells are transiently transfected with multiple reporter transcription units (MRTUs) in 6-well plates using FuGene 6 reagent (Roche; 3 ml FuGene/1 mg DNA). The MRTU constructs are regulated by a cis-regulating element (promoter). […] A major difference between the CIS and TRANS system is that in CIS activities of endogenous TFs are measured, whereas the TRANS assay evaluates changes in activities of exogenous, chimeric NR-Gal4 proteins. […] At the end of 24 hour incubation, total RNA was isolated using TriZol reagent (Invitrogen). The isolated RNA is then reverse-transcribed using oligo(dT) primer and Mo-MLV reverse transcriptase (Invitrogen) with DNAse I (Ambion) treatment for 30 min. The one-tenth of the produced cDNA was amplified by PCR using Taq DNA polymerase (Invitrogen) and two reporter sequence-specific primers. The PCR products were fluorescently labeled by primer extension with 6-arboxyfluorescein (6-FAM) 5'-labeled reporter sequence-specific primer (2 min at 95 C, 20 s at 68 C and 10 min at 72 C) and these products were digested with 5U of HpaI (New England Biolabs) for 2h at 37 C. The fragments were purified using Qiaquick PCR columns (Qiagen), analyzed on an ABI 3130xL genetic analyzer (Applied Biosystems) with peak positions identified by using a set of X-rhodamine (ROX)-labeled MapMarker1000 molecular weight standards (BioVentures). The raw capillary electrophoresis data was processed using Attagraph software (Attagene).
On to `N#CCC#N`, for which the molecule was classed as inactive.

As to `CCOC(=O)Cc1ccccc1`, the molecule was classed as inactive.

With `O=C(CCl)Nc1ccccc1`, the outcome was inactive.

With `Clc1cnc(Oc2ccc(Oc3ncc(Cl)cc3Cl)cc2)c(Cl)c1`, the molecule was called inactive.

For `C=CC(=O)NC(C)(C)CC(C)=O`, the result was inactive.

`NC(=O)CCl`: the call was inactive.

Consider `Cc1ccc2nc3sc(=O)sc3nc2c1`, for which the outcome was inactive.

Consider `C[C@@H]1O[C@@H](O[C@H]2C[C@@H](O)[C@]3(CO)[C@H]4[C@H](O)C[C@]5(C)[C@@H](C6=CC(=O)OC6)CC[C@]5(O)[C@@H]4CC[C@]3(O)C2)[C@H](O)[C@H](O)[C@H]1O`, for which the call was inactive.

For the molecule `OCCCCO`, the result was inactive.

Consider `CCOP(=S)(OCC)OP(=S)(OCC)OCC`, for which the molecule was classed as inactive.

`CC1CC(=O)O1` (stereo not given): the outcome was inactive.

On to `Cc1cc(Cl)ccc1O`, for which the molecule was classed as inactive.

Turning to `C=CC(=O)[O][Sn]([CH2]CCC)([CH2]CCC)[CH2]CCC`, the molecule was called inactive.

Consider `C=CCN=C=S`, for which the result was inactive.

With `CN(C)[C@@H]1C(=O)C(C(N)=O)=C(O)[C@@]2(O)C(=O)C3=C(O)c4c(O)ccc(Cl)c4[C@@](C)(O)[C@H]3C[C@@H]12`, the molecule was called inactive.

On to `O=NN1CCCCCCC1`, for which the molecule was called inactive.

With `N#Cc1ccccc1N`, the molecule was classed as inactive.

Regarding `C=CCCl`, the molecule was classed as inactive.

With `O=NN1CCCCCC1`, the result was inactive.

As for `O=C(N[C@H]1CN2CCC1CC2)c1ccc2c(c1)OCCO2`, the molecule was classed as inactive.

In the case of `CCCCN(CCCC)C(=S)[S-].CCCCN(CCCC)C(=S)[S-].[Ni+2]`, the molecule was classed as inactive.

Regarding `Nc1ccc(-c2ccccc2)cc1`, the outcome was inactive.

As to `CCOc1cc(C=O)ccc1O`, the result was inactive.

On to `Cc1cc(C(C)(C)c2ccc(O)c(C)c2)ccc1O`, for which the molecule was classed as inactive.

Consider `C=C(C)[C@@H]1CC=C(C=O)CC1`, for which the result was inactive.

`CN(N=O)C(N)=O`: the molecule was called inactive.

Turning to `O=[N+]([O-])c1cc([As](=O)(O)O)ccc1O`, the molecule was called inactive.

Consider `COCC(=O)N(c1c(C)cccc1C)[C@H](C)C(=O)OC`, for which the outcome was inactive.

`CCC[CH2][Sn]([CH2]CCC)([CH2]CCC)[CH2]CCC`: the outcome was inactive.

`C=CC(F)(C(F)(F)F)C(F)(F)C(F)(F)F` (stereo not given): the molecule was called inactive.

In the case of `[F][Sn]([c]1ccccc1)([c]1ccccc1)[c]1ccccc1`, the outcome was inactive.

As for `CCOCn1c(-c2ccc(Cl)cc2)c(C#N)c(Br)c1C(F)(F)F`, the molecule was called inactive.

As for `CC(O)(CS(=O)(=O)c1ccc(F)cc1)C(=O)Nc1ccc(C#N)c(C(F)(F)F)c1` (stereo not given), the result was inactive.

Take `O=C(NC(=O)c1c(F)cccc1F)Nc1cc(Cl)c(OC(F)(F)C(F)C(F)(F)F)cc1Cl` (stereo not given): the AC50 was 49.9 µM (active).

Consider `O=S(=O)(F)C(F)(F)C(F)(F)C(F)(F)C(F)(F)F`, for which the result was inactive.

On to `CCCCOC(C)=O`, for which the outcome was inactive.

Take `O=C(O)COc1ccc(Cl)cc1`: the molecule was classed as inactive.

As for `O=C(Cc1ccccc1)OCCc1ccccc1`, the molecule was called inactive.

In the case of `CC(C)[N+](=O)[O-]`, the molecule was called inactive.

As to `Brc1ccc(Oc2c(Br)cc(Br)cc2Br)c(Br)c1`, the call was inactive.

The record behind these values is PubChem BioAssay (EPA / NIEHS).
